# In all, about 330,000 compounds went through this assay and about 7,700 (2.3%) were called active. About 26% were inconclusive and are not listed. Calls follow the shape of the dose curve; as a rule, active = well fitted inhibition curve with a large enough effect; inconclusive = small, poorly fitted or top-dose-only effect, or effect the other way; inactive = flat fitted curve, though single readings scatter. The entries come from a sample that favours actives as a whole. A call without a number means that no potency is given here.
# Test: qHTS screen for small molecules that inhibit ELG1-dependent DNA repair in human embryonic kidney (HEK293T) cells expressing luciferase-tagged ELG1; also: nearly all actives have a fitted effect of over 55% in size
# Settings: HEK293T ELG1-luciferase reporter, luminescence, 16 h, DNA damage induced by 5-fluorouridine; series mostly up to 46.1 µM
# Outline: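 In this reporter screen, reduction of luminescence relative to DMSO vehicle indicated activity. Compounds and 5-fluorouridine were added together to 2,000 cells per well, incubated for 16 hr at 37 °C, then developed with ONE-Glo.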
# Potency is read from the fitted curve at half-maximal effect.
row,Compound,Potency
1,O=S(=O)(Nc1cc(Cl)ccc1N1CCOCC1)c1ccccc1Cl,inactive
2,CN(c1ccccc1)S(=O)(=O)c1cccc(C(=O)NNC(=O)c2ccncc2)c1,inactive
3,COC(=O)c1cc(Oc2ccc(S(=O)(=O)N3CCOCC3)cc2[N+](=O)[O-])cc(C(=O)OC)c1,inactive
4,CSc1ncc(C(=O)Nc2ccc(C)cc2C)c(C)n1,inactive
5,CC(=O)N1CCCc2cc(S(=O)(=O)CCC(=O)N3CCN(c4ccccc4)CC3)ccc21,inactive
6,CCOc1ccc(NC(=O)COc2ccc(S(=O)(=O)N3CCCC3)cc2)cc1,inactive
7,Cc1cccc(N(C(=O)c2sc(C)nc2C)C(C(=O)NCC2CCCO2)c2ccccc2)c1 (stereo not given),inactive
8,CN(C)S(=O)(=O)c1cccc(NC(=O)Cc2ccsc2)c1,inactive
9,O=C(COC(=O)c1cc[n+]([O-])cc1)Nc1ccc(Cl)c(C(F)(F)F)c1,inactive
10,CCOCC(=O)Nc1sc2c(c1C(=O)OCC)CCCC2,inactive
11,COc1ccc2oc(=O)cc(-c3cc4ccccc4o3)c2c1,inactive
12,CC(Oc1ccc2c(-c3ccccc3)cc(=O)oc2c1)C(=O)NC(Cc1c[nH]c2ccccc12)C(=O)O (stereo not given),inactive
13,COc1ccc(-c2cc(C(=O)N(C)CC(=O)Nc3ccccc3Cl)c3ccccc3n2)cc1OC,2.06 µM (active)
14,Cn1c(SCC(=O)Nc2nccs2)nnc1-c1cccnc1,inactive
15,Cc1cc(C)c(-c2csc(NC(=O)CCCc3nc4ccccc4c(=O)[nH]3)n2)c(C)c1,5.17 µM (active)
16,Cc1cc(C)c(S(=O)(=O)N2CCC(C(=O)OCc3c(C)noc3C)CC2)c(C)c1,inactive
17,COc1ccc(-n2c(C)cc(C(=O)CSc3nnc(-c4cccs4)o3)c2C)cc1,6.51 µM (active)
18,CCOc1ccc(CCNC(=O)COC(=O)c2c(OC)cccc2OC)cc1OCC,inactive
19,Cc1cccc(N(Cc2ccccc2)C(=O)c2ccccc2F)c1,inactive
20,CCOC(=O)CSc1nc(N2CCOCC2)c2c(c1C#N)CC(C(C)C)OC2 (stereo not given),inactive
21,CCN(CC)P(=O)(Nc1ccc(SC(F)F)cc1)c1ccc(N(C)C)cc1NC(=O)c1ccco1 (stereo not given),7.3 µM (active)
22,C=CC[C@@H](CC(=O)N[C@@H](CO)Cc1ccccc1)C(=O)NCCOC(=O)[C@@H](CC=C)CC(=O)OC(C)(C)C,inactive
23,O=c1ccc2c(-c3ccccc3S(=O)(=O)O)c3ccc(O)c(O)c3oc-2c1O,35.5 µM (active)
24,Cc1ccc(C)c(N2CCN(C(=O)CCCCCn3c(=S)[nH]c4ccc(N5CCOCC5)cc4c3=O)CC2)c1,5.8 µM (active)
25,COc1ccc(N2CCN(C(=O)c3ccccc3NC(=O)C3=C(C)OCCS3)CC2)cc1,inactive
26,O=C(CCc1nnc2ccc(NCc3ccco3)nn12)Nc1cc(F)ccc1F,inactive
27,N#CC1=C(SCc2ccc(C#N)cc2)N=C(N)C(c2nc(-c3ccccc3)cs2)C12CCCCC2 (stereo not given),inactive
28,CC(C)(C)OC(=O)Nc1ccc([C@@H](NC(=O)OC(C)(C)C)C(=O)OC(C)(C)C)cc1,inactive
29,O=C(CSc1ccccn1)N1CCN(S(=O)(=O)c2ccc(Cl)cc2)CC1,inactive
30,O=C(NCc1ccc(Cl)cc1)C1CCN(S(=O)(=O)c2cccs2)CC1,inactive

# From PubChem BioAssay AID504467 (National Center for Advancing Translational Sciences (NCATS), 2011)
